# Measurements reported in PMC4336329 (PLoS ONE, 2015).
# About 14,000 (4.5%) of roughly 310,000 compounds showed an effect of 50% or more. Effects have a minus sign here. Shown is part of a subset that was picked to be rich in strong results.
# Molecular target: human ether-à-go-go-related gene (hERG) potassium channel (human, UniProt Q12809)
# Assay: primary screen, population patch clamp on CHO cells stably expressing hERG; higher = less effect of the substance
# 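Further: peak tail current of the secondary pulse compared with the same well before compound.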
# Chain of human ether-à-go-go-related gene (hERG) potassium channel (Q12809 whole entry, looked up): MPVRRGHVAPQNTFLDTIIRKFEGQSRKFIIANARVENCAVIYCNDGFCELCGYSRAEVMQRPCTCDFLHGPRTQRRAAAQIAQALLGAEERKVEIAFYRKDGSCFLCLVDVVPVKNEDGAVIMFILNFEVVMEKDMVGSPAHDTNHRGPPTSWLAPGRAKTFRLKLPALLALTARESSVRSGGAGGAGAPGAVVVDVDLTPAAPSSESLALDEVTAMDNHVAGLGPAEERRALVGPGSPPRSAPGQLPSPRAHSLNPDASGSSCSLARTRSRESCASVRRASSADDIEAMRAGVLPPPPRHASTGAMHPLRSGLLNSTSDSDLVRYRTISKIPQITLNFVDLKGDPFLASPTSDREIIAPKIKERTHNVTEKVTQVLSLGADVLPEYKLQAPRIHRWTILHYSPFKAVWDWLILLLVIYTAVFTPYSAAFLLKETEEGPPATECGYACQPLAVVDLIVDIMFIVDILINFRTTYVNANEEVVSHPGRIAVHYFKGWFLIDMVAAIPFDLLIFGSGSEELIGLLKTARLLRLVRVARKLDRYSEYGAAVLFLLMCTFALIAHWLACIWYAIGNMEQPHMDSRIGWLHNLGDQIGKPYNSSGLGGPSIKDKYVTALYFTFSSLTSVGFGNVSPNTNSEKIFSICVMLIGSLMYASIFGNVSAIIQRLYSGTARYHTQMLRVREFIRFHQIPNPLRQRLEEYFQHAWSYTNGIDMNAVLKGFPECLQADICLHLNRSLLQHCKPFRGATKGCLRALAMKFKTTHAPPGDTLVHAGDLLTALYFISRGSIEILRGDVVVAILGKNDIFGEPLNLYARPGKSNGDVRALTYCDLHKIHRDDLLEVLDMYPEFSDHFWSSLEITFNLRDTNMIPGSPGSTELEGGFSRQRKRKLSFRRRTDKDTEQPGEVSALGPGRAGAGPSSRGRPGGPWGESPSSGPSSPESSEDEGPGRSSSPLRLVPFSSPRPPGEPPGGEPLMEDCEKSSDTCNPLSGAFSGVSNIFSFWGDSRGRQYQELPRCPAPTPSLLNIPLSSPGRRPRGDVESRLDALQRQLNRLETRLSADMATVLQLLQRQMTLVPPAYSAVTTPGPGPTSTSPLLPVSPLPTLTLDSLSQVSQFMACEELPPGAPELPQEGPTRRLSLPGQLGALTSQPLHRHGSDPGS
row,SMILES,"hERG current change (%, negative = inhibition) at 10uM [%]"
1,c1ccc(Cc2noc(CN3CCC(CN4CCOCC4)CC3)n2)cc1,4.64
2,COC(=O)c1[nH]c2ccc(Cl)cc2c1NC(=O)CCN1CCOCC1,2.71
3,O=C(O)C(=O)O.c1ccc(CN2CCN(C(c3ccccc3)c3ccccc3)CC2)cc1,2.22
4,CCN(CC)S(=O)(=O)c1ccc(C(=O)NCc2cccs2)cc1,-20.7
5,Cc1cc2n(c(=O)c1C#N)CCCN2c1cccc(Cl)c1,-65
6,CCN(CC)C(=O)c1ccc(NC(=O)c2ccc(N3CCCC3=O)cc2)cc1,5.47
7,CCOc1ccc(/C=N/OCC(=O)NCc2ccco2)cc1,-12.9
8,COc1ccc(C(CNC(=O)c2cc3ccccc3cc2O)N2CCOCC2)cc1 (stereo not drawn),-3.36
9,CCOc1ccc(S(=O)(=O)Nc2cccc(OC)c2)cc1,-25
10,CC(=O)c1cccc(NC(=O)c2ccc(-c3ccccc3[N+](=O)[O-])o2)c1,-17.4
11,COCCN(CC(=O)Nc1cccc(C)c1C)C(=O)c1cc(-c2ccncc2)nc2ccccc12,-57.3
12,COc1cc(C(=O)NC2CC(C)(C)CC(C)(C)C2)ccc1OC1CCN(C(C)=O)CC1,6.2
13,Cc1ccccc1CN1CCN(CC(=O)NCc2ccccc2)CC1,-22.8
14,CS(=O)(=O)N(CC(=O)N1CCCC1)c1ccc(OCc2ccccc2)cc1,-15.7
15,O=C(CSc1ncnc2c1cnn2-c1ccc(F)cc1)NCC1CCCO1 (stereo not drawn),13.7
16,O=C(O)CNc1nc(Cl)ccc1[N+](=O)[O-],6.24
17,CN(C)CCCNc1c2ccccc2nc2ccccc12,-28.8
18,O=C(NCc1ccccc1CN1CCCC1)C1CCN(S(=O)(=O)c2ccc(F)c(F)c2)CC1,-59.1
19,Cl.O=C(C(c1ccccc1)c1ccccc1)N1CCN(CC(O)COc2ccccc2)CC1 (stereo not drawn),-13.7
20,COc1ccc(N2CCN(C(=O)c3oc4ccccc4c3NC(=O)Cc3ccc(OC)c(OC)c3)CC2)cc1,-28.7
21,Cc1cccc(NC(=O)CSc2nnc(-c3cc(C)[nH]n3)n2N)c1,-29.1
22,CCCCCC(=O)N/N=C/c1ccc([N+](=O)[O-])o1,-26.2
23,O=C(c1cc(C2CC2)nn1-c1ccccc1)N1CCN(Cc2ccc(Cl)cc2)CC1,-32.1

row,SMILES,"hERG current change (%, negative = inhibition) at 10uM [%]"
1,Cc1cc(OC(C)C(=O)NCCN2CCOCC2)c2c(C)c(C)c(=O)oc2c1 (stereo not drawn),9.89
2,O=C(O)c1ccc(N/N=C/c2cccc(C(F)(F)F)c2)cc1,27.3
3,COc1cccc(Nc2cc(C)nc3nc(C)nn23)c1,-12.8
4,CCn1c(C)nnc1SCC(=O)Nc1ccc(Cl)cc1,10.3
5,O=Nc1ccc(NOC(=O)c2ccccc2)cc1,5.89
6,Cl.Fc1ccc(Cn2nnnc2C(c2ccc(Cl)cc2)N2CCSCC2)cc1 (stereo not drawn),-1.72
7,CCCCNc1c(-c2ccc(-c3ccc(C(C)=O)cc3)c(OC)c2)nc2cnccn12.O=C(O)C(F)(F)F,-52.3
8,O=c1c(Cc2ccc(F)cc2)c(O)ccn1Cc1ccc(Cl)cc1Cl,6.08
9,COc1ccccc1-n1c(O)c(C=NCCN2CCNCC2)c(=O)[nH]c1=O,14.4
10,O=c1[nH]c2c(c(=O)[nH]1)CCC2,17.7
11,O=C(CN(c1ccc([N+](=O)[O-])cc1)S(=O)(=O)c1ccccc1)N1CCCCC1,-61.9
12,Cc1ccc(S(=O)(=O)NC2CCCC2)cc1C(N)=O,20.1
13,Cc1cc(=O)[nH]c(SCC(=O)Nc2nc(-c3ccccc3)c(-c3ccccc3)o2)n1,3.76
14,Cc1c(Cl)cnc(NC(=O)COC(=O)c2ccc([N+](=O)[O-])s2)c1Cl,6.06
15,N#CCc1c(C#N)c(N)nc(N2CCCC(CO)C2)c1C#N (stereo not drawn),1.82
16,CCOC(=O)c1ccc(NC(=O)c2cn(CCC#N)nc2-c2ccc3c(c2)OCCO3)cc1,-4.59
17,[Br-].c1ccc(-c2c[n+]3c(n2-c2ccccc2)CCC3)cc1,-3.72
18,CC(C)(C)c1ccc(NC(=O)N2CCCN(c3ccc([N+](=O)[O-])cn3)CC2)cc1,-25.9
19,Nc1nnn(CC(=O)N/N=C/c2cccc(Cl)c2)n1,4.76
20,C=CCOc1ccc(CNCCc2ccc(S(N)(=O)=O)cc2)cc1.Cl,-81.4
21,OCCC1CN(CCCn2cccn2)CCN1Cc1ccccc1 (stereo not drawn),-8.62
22,OC1(c2ccc(Cl)cc2)CN(c2ccccc2)C2=[N+]1CCS2.[Br-] (stereo not drawn),-50.4
